Experimental data reported in PubChem BioAssay (NCI).
Compounds without any hit were thinned out: in the full panel of roughly 83,000, 20% have a hit.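 Note: values are percent growth. 100 is the growth of untreated cells, values between 100 and 0 indicate rising inhibition; between -100 and 0 indicates cell death.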 Calls of active or inactive are those of the source. The calls were made as follows: active = growth percent below 10; inactive = the rest.

tested on: OVCAR-5 ovarian; assay: NCI-60 one-dose screen, 48 h (100 = growth as untreated, 0 = no growth, -100 = all killed); conditions: 10 µM unless noted

| SMILES | growth |
| --- | --- |
| O=C(NCCNc1nccc(-c2c(-c3cccc(O)c3)nc3sccn23)n1)Nc1cccc(C(F)(F)F)c1 | 117% (inactive) |
| O=C(Nc1cccc(-n2ccc3c(NC(=O)c4ccccc4)nccc32)c1)c1cc(N2CCOCC2)cc(C(F)(F)F)c1 | 19.3% (inactive) |
| O=C(Nc1ccc(-n2cc(-c3ccncc3)c(-c3ccc(O)c(Cl)c3)n2)cc1)c1cc(C(F)(F)F)cc(C(F)(F)F)c1 | 70.9% (inactive) |

tested on: OVCAR-4 ovarian; assay: as above; conditions: 10 µM unless noted

| SMILES | growth |
| --- | --- |
| O=C(Cn1c2ccccc2c2ccncc21)N/N=C/c1c[nH]c2ccccc12 | -60% (active) |
| Cc1ccc(-c2nc3c(N=Nc4ccc(S(N)(=O)=O)cc4)c(N)nn3c(N)c2C#N)cc1 | 52.2% (inactive) |
| O=C(Nc1ccccc1Cl)c1c[nH]c(=O)c(-c2ccc(N3CCCOC4(CC4)C3)cc2)c1 | 44.3% (inactive) |
| OC(COc1ccccc1Cl)CN1CCN(c2ccc(Cl)cc2)CC1 (stereo not drawn) | 91.7% (inactive) |
| Nc1nccc2c1ccn2-c1ccc(NC(=O)Nc2cccc(C(F)(F)F)c2)cc1 | 108% (inactive) |
| O=C(Nc1ccc(-n2ccc3c(NC(=O)c4ccccc4)nccc32)cc1)Nc1cccc(C(F)(F)F)c1 | 26% (inactive) |
| O=C1C(Cl)=C(Nc2ccccc2)C(=O)C(Cl)=C1Nc1ccccc1 | 115% (inactive) |
| CC(=O)Nc1ccc([I+]c2ccc([N+](=O)[O-])cc2)cc1 | 90% (inactive) |
| CCN1CCN(Cc2ccc(NC(=O)Nc3cccc(-n4ccc5c(NC(=O)c6ccccc6)nccc54)c3)cc2C(F)(F)F)CC1 | 95.8% (inactive) |
| O=C(Nc1cccc(-n2ccc3c(NC(=O)c4ccccc4)nccc32)c1)c1cccc(C(F)(F)F)c1 | 72.9% (inactive) |
